Source: PubChem
BoNT F protease = BoNT F light chain protease inhibition | 360,000 tested, 0.22% active | inhibition, % at 10 µM | Multiplex microsphere protease cleavage assay, flow cytometry; in the data active means inhibition above about 35%, passing the limit was not always enough; inconclusive means no clear call, values can overlap the other calls; further: plate controls were buffer without enzyme for full effect and enzyme alone for no effect
Bead autofluor = flagged as autofluorescent in microsphere protease counterscreen; fluorescence intensity (no concentration beside the values); AID 624483; 360,000 tested, 3.1% active; compound autofluorescence counterscreen, microsphere flow cytometry; active compounds read high; in the data active means fluorescence intensity above about 16000; inconclusive means no clear call, values can overlap the other calls
BoNT-A LC inh2 = blocks Botulinum neurotoxin A light chain protease; multiplex microsphere protease substrate cleavage, flow cytometry; AID 588499; 360,000 tested, 0.17% active; inhibition, % at 10 µM; further: plate controls were buffer without enzyme for full effect and enzyme alone for no effect
Anthrax LF inh2 = inhibitors of Bacillus anthracis lethal factor protease | P15917 | multiplex microsphere protease cleavage assay, LF | inhibition, % at 10 µM | 360,000 tested, 0.12% active | AID 588501; further: plate controls were buffer without enzyme for full effect and enzyme alone for no effect
Target sequence (P15917 whole entry, looked up): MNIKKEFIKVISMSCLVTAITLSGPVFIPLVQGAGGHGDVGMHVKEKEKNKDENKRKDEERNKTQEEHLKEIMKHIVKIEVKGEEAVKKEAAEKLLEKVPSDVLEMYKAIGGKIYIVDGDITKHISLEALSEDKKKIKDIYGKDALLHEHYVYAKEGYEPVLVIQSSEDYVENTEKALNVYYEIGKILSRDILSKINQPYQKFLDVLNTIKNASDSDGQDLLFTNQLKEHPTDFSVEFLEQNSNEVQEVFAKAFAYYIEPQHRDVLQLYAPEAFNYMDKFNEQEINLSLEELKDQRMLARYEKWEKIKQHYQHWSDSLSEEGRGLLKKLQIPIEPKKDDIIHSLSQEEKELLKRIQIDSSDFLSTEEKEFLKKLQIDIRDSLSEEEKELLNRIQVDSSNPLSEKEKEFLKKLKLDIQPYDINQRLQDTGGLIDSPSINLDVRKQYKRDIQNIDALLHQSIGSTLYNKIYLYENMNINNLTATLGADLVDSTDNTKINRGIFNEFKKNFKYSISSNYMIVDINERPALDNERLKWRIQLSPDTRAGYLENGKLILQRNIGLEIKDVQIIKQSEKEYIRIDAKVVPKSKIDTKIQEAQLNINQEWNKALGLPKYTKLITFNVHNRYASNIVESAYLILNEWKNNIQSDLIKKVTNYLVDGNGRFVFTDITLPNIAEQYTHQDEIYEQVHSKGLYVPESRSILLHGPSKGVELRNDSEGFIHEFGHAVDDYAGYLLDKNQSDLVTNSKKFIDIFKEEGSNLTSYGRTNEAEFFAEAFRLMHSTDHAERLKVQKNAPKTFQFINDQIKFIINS
MazF activator = activators of E. coli MazEF toxin-antitoxin RNase; FAM/BHQ RNA-DNA oligo cleavage fluorescence, 5 h; activation, % at 20 µM; 350,000 tested, 0.32% active; AID 504720; in the data active means activation above about 50%
Starred values were filed as active, the others as inactive. Only some compounds are listed: those with a hit (about 3.6% of all), similar ones and a draw of the others. Unless noted, no stated cut-off is given here; in the data, active means inhibition above about 30%; inconclusive means no clear call, values can overlap the other calls; inactive means below that.

How did Cc1ccc(-c2nnc(SCC(=O)OC(C)C)n2N)cc1 do in these assays?
BoNT F protease: 3; Bead autofluor: 9130; BoNT-A LC inh2: 1; Anthrax LF inh2: 5; MazF activator: 8

Results for O=C(Nc1cccc2ccccc12)N1CC=C(c2ccccc2)CC1 ?
BoNT F protease: -13; Bead autofluor: 4321; BoNT-A LC inh2: 0; Anthrax LF inh2: -2; MazF activator: 78*

What do the screens show for `COC(=O)c1ccc(CSc2ncn[nH]2)o1`?
BoNT F protease: -3; Bead autofluor: 20355*; BoNT-A LC inh2: inconclusive; Anthrax LF inh2: 2; MazF activator: 7

Results for O=C(C(Cl)c1ccccc1)N1CCOCC1 (centres undefined) ?
BoNT F protease: -2; Bead autofluor: 3915; BoNT-A LC inh2: -1; Anthrax LF inh2: 4; MazF activator: 4

Results for CCc1c(C#N)c(N)nc(SCC(=O)OCc2ccccc2)c1C#N ?
BoNT F protease: -6; Bead autofluor: 17979*; BoNT-A LC inh2: -3; Anthrax LF inh2: -6; MazF activator: -1

Results for O=C(NC1CCCCC1)C1CCCN(S(=O)(=O)c2ccc(F)cc2)C1 (centres undefined) ?
BoNT F protease: -2; Bead autofluor: 3838; BoNT-A LC inh2: 2; Anthrax LF inh2: 0; MazF activator: -21

How did CC1(C(=O)NC(=S)N(CCC#N)c2ccccc2)CC1(Cl)Cl (centres undefined) do in these assays?
BoNT F protease: 4; Bead autofluor: 21445*; BoNT-A LC inh2: 3; Anthrax LF inh2: -7; MazF activator: 8

What do the screens show for `CCCCCCCCCCS(=O)(=O)N/N=C/c1ccc([N+](=O)[O-])cc1`?
BoNT F protease: 9; Bead autofluor: 21737*; BoNT-A LC inh2: inconclusive; Anthrax LF inh2: -11; MazF activator: -3

Results for Cc1cc(C(=O)Nc2nnc(C3CCCCC3)s2)cs1 ?
BoNT F protease: -4; Bead autofluor: 23418*; BoNT-A LC inh2: inconclusive; Anthrax LF inh2: -4; MazF activator: 2

How did Cc1ccc(S(=O)(=O)N2CCC(C(=O)OC(C)C(=O)NCc3ccc4c(c3)OCO4)CC2)cc1 (centres undefined) do in these assays?
BoNT F protease: -3; Bead autofluor: 23314*; BoNT-A LC inh2: inconclusive; Anthrax LF inh2: -1; MazF activator: -12

Results for CN(C(=O)COC(=O)c1ccc([N+](=O)[O-])cc1N)c1ccccc1 ?
BoNT F protease: -3; Bead autofluor: 4003; BoNT-A LC inh2: 0; Anthrax LF inh2: -1; MazF activator: 70*

Results for COc1cccc(-c2cc(C(=O)NCCN3CCOCC3)no2)c1 ?
BoNT F protease: -5; Bead autofluor: 17375*; BoNT-A LC inh2: -3; Anthrax LF inh2: 0; MazF activator: 2

Results for CC1(C)C(c2ccccc2)=NC(c2cccnc2)N1O (centres undefined) ?
BoNT F protease: 0; Bead autofluor: 21816*; BoNT-A LC inh2: inconclusive; Anthrax LF inh2: 0; MazF activator: -1

How did COC(=O)c1ccc2c(c1C(=O)OC)CN(S(=O)(=O)C(C)(C)C)[C@@H]2CCO do in these assays?
BoNT F protease: 0; Bead autofluor: 3712; BoNT-A LC inh2: 0; Anthrax LF inh2: -3; MazF activator: 0

What do the screens show for `O=C(COC(=O)c1ccc2c(c1)OCCO2)NC1CCCCC1`?
BoNT F protease: -4; Bead autofluor: 3044; BoNT-A LC inh2: 0; Anthrax LF inh2: -12; MazF activator: 4

What do the screens show for `Cc1c(CCO)c(=O)[nH]n1C(=O)c1ccc(F)cc1`?
BoNT F protease: -2; Bead autofluor: 23529*; BoNT-A LC inh2: 0; Anthrax LF inh2: -5; MazF activator: -4

Results for CC1(C)C2CC[C@]3(C)C(CC=C4[C@@H]5C[C@@](C)(CO)[C@@H](O)C[C@]56C[C@@H](OC6=O)[C@]43C)[C@@]2(C)CC[C@@H]1O (some centres undefined) ?
BoNT F protease: -5; Bead autofluor: 5714; BoNT-A LC inh2: 0; Anthrax LF inh2: 2; MazF activator: -8

How did CCOC(=O)c1[nH]c(C=O)c(C(=O)OCC)c1C do in these assays?
BoNT F protease: -4; Bead autofluor: 3441; BoNT-A LC inh2: 0; Anthrax LF inh2: 2; MazF activator: 8

Results for COc1ccccc1N1CCN(C(C)C(=O)Nc2ccc(S(=O)(=O)N3CCOCC3)cc2)CC1 (centres undefined) ?
BoNT F protease: -1; Bead autofluor: 4193; BoNT-A LC inh2: 0; Anthrax LF inh2: -2; MazF activator: 8

Results for CC(=O)c1cc2c(cc1NS(=O)(=O)c1ccccc1)OCO2 ?
BoNT F protease: -8; Bead autofluor: 20902*; BoNT-A LC inh2: -5; Anthrax LF inh2: -7; MazF activator: 4

What do the screens show for `CN1CCN(/C=N/c2c(C#N)cnn2Cc2ccccc2)CC1`?
BoNT F protease: -3; Bead autofluor: 20606*; BoNT-A LC inh2: inconclusive; Anthrax LF inh2: -5; MazF activator: 7

How did CS(=O)(=O)N1CCC(C(=O)Nc2cccc(F)c2)CC1 do in these assays?
BoNT F protease: 39*; Bead autofluor: 3978; BoNT-A LC inh2: 4; Anthrax LF inh2: -14; MazF activator: 18

How did COc1cc(OC)cc(C(=O)N(CN2CCCC2=O)c2ccccc2OC)c1 do in these assays?
BoNT F protease: -14; Bead autofluor: 18589*; BoNT-A LC inh2: -6; Anthrax LF inh2: 0; MazF activator: 1

Results for CSc1nc2nccc(-c3ccc(Cl)cc3)n2n1 ?
BoNT F protease: -10; Bead autofluor: 2518; BoNT-A LC inh2: 0; Anthrax LF inh2: -3; MazF activator: -18

Results for COc1ccc(Cn2c(/C=C/c3ccccc3)nc3ccccc32)cc1 ?
BoNT F protease: -4; Bead autofluor: 24328*; BoNT-A LC inh2: -1; Anthrax LF inh2: 2; MazF activator: 3

How did COc1ccc(-c2ccc(/C=C3\C(=O)N(c4ccccc4)N=C3c3ccccc3)o2)c([N+](=O)[O-])c1 do in these assays?
BoNT F protease: -16; Bead autofluor: 3606; BoNT-A LC inh2: 1; Anthrax LF inh2: -6; MazF activator: -4

What do the screens show for `Cc1cc(S(=O)(=O)NCC(=O)O)ccc1F`?
BoNT F protease: -10; Bead autofluor: 4698; BoNT-A LC inh2: 0; Anthrax LF inh2: -3; MazF activator: 3

How did CCOc1cc(C(=S)N2CCCC2)ccc1OC do in these assays?
BoNT F protease: 7; Bead autofluor: 3437; BoNT-A LC inh2: -1; Anthrax LF inh2: 6; MazF activator: 3

What do the screens show for `COCCn1c(-c2ccc(Cl)cc2)nc2oc3cc(OC)ccc3c(=O)c2c1=O`?
BoNT F protease: -8; Bead autofluor: 6669; BoNT-A LC inh2: -1; Anthrax LF inh2: -4; MazF activator: 10

How did CCCCNc1nnc(SCC(=O)c2c(N)n(C3CC3)c(=O)[nH]c2=O)s1 do in these assays?
BoNT F protease: 6; Bead autofluor: 4237; BoNT-A LC inh2: 0; Anthrax LF inh2: 3; MazF activator: 5

How did NCCCC[C@@H](C(=O)N1CCNCC1)n1cc([C@@H](N)CC(N)=O)nn1 do in these assays?
BoNT F protease: 5; Bead autofluor: 4544; BoNT-A LC inh2: 0; Anthrax LF inh2: 0; MazF activator: 7

How did CCOC(=O)[C@H]1[C@H]2COc3ccc(C)cc3[C@@H]2N2C(=O)CN(Cc3ccc(Cl)cc3)C(=O)[C@@]12C do in these assays?
BoNT F protease: -3; Bead autofluor: 3190; BoNT-A LC inh2: 0; Anthrax LF inh2: -4; MazF activator: 1
